A short description of test [1]: antimalarial activity against Dd2 strain (AID 2302;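 active means growth inhibition above 50% at the single 2 µM test dose, taken to imply half-maximal potency below 2 µM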;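 further: 0% = DMSO untreated growth and 100% = chloroquine plus artemisinin killed control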). The note with it: P. falciparum Dd2 in RBCs, LDH growth readout, 72 h; at 2 µM; active compounds read high.
A short description of test [2]: human hepatoma cell viability loss – ATP luminescence, cytotoxicity control for P. falciparum antimalarial project, primary screen (AID 2303;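 active means inhibition above 50%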;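 further: 0% = DMSO wells and 100% = digitonin-killed cells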). The note with it: HepG2 viability, 24-48 h, at 10 µM, active compounds read high.
Test [3] concerns the target L-lactate dehydrogenase (Plasmodium falciparum (isolate CDC / Honduras)) (UniProt Q27743). Put plainly: PfLDH activity inhibition – cell lysate, 3D7 strain, counter-screen for P. falciparum growth inhibition project (AID 2304).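 Further: 0% = vehicle and 100% = reference inhibitor.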 The settings on record: P. falciparum 3D7 crude extract, LDH APAD/NBT absorbance; at 2 µM; active compounds read high.
Test [4] is described as follows: inhibition of 3D7 malaria parasite growth – strain 3D7 (AID 2306).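 Further: 0% = DMSO wells and 100% = chloroquine plus artemisinin control wells.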 The settings on record: P. falciparum 3D7 erythrocytic growth, LDH absorbance, 72 h; at 2 µM; active compounds read high.
Test [5] has as its target Calcium-dependent protein kinase 1 (Plasmodium falciparum (isolate 3D7)) (UniProt P62344). Put plainly: PfCDPK1 kinase inhibitors, biochemical, TCAMS library (AID 1159585; cut-off not given, nearly all actives have IC50 up to about 0.98 µM;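 further: inhibitors leave more ATP so luminescence rises with inhibition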). The settings on record: recombinant PfCDPK1, Kinase-Glo ATP depletion luminescence.
Test [6] addresses Plasmodium falciparum protein kinase 6 (PK6, PF3D7_1337100) (UniProt Q8IDW1). Put plainly: PfPK6 kinase inhibitors, biochemical, TCAMS library (AID 1159586). The note with it: recombinant PfPK6, Kinase-Glo ATP depletion luminescence.
The target in test [7] is Protein kinase 7 (PK7), Plasmodium falciparum 3D7 (PF3D7_0213400) (UniProt Q7YTF7). Nature of the test: inhibition of Plasmodium PK7 catalytic activity – biochemical, TCAMS antimalarial set, Kinase-Glo luminescence (AID 1159587). The settings on record: recombinant PfPK7, Kinase-Glo ATP depletion luminescence.
Test [8] concerns the target Calcium-dependent protein kinase 4 (Plasmodium falciparum (isolate 3D7)) (UniProt Q8IBS5). Nature of the test: PfCDPK4 kinase inhibitors, biochemical, TCAMS library (AID 1159588; cut-off not given, nearly all actives have IC50 up to about 0.91 µM). The note with it: recombinant PfCDPK4, Kinase-Glo ATP depletion luminescence.

Unmarked numbers belong to inactive results. For some of these results: Entries with a potency or affinity are not part of this list. Calls of active or inactive are those of the source. Unless noted, how the calls were made is not given here.

Chain of Calcium-dependent protein kinase 4 (Plasmodium falciparum (isolate 3D7)) (Q8IBS5 whole entry, looked up): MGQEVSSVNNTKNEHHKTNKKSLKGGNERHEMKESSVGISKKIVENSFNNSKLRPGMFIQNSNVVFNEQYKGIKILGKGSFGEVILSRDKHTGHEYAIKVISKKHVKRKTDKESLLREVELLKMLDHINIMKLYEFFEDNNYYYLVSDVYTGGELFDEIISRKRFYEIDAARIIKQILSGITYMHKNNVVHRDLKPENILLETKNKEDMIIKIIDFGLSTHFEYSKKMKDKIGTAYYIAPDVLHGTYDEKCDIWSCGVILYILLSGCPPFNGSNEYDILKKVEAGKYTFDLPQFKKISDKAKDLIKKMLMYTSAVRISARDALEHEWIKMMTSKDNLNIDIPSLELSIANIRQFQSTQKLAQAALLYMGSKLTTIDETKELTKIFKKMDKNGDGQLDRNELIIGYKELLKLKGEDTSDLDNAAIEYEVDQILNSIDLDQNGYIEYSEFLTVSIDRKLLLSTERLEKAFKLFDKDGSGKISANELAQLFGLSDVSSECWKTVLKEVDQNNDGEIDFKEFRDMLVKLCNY
Chain of Protein kinase 7 (PK7), Plasmodium falciparum 3D7 (PF3D7_0213400) (Q7YTF7 1-343): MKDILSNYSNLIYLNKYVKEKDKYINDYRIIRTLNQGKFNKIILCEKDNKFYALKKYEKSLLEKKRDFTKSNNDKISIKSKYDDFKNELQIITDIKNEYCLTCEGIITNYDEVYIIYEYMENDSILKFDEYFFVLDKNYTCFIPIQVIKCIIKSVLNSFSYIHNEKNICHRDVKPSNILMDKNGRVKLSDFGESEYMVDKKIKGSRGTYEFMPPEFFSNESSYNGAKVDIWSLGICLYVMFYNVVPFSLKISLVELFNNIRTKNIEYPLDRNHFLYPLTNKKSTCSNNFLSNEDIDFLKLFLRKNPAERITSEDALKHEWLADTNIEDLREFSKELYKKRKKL
Chain of L-lactate dehydrogenase (Plasmodium falciparum (isolate CDC / Honduras)) (Q27743 whole entry, looked up): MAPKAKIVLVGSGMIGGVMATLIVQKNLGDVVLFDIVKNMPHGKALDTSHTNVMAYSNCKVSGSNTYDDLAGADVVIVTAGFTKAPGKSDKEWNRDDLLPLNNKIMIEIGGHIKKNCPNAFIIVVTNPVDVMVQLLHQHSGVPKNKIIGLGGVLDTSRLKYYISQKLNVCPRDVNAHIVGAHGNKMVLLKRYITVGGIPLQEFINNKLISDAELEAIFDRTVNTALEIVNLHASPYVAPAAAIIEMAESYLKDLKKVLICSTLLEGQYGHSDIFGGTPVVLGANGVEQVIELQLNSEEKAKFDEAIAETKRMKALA
Chain of Plasmodium falciparum protein kinase 6 (PK6, PF3D7_1337100) (Q8IDW1 1-305): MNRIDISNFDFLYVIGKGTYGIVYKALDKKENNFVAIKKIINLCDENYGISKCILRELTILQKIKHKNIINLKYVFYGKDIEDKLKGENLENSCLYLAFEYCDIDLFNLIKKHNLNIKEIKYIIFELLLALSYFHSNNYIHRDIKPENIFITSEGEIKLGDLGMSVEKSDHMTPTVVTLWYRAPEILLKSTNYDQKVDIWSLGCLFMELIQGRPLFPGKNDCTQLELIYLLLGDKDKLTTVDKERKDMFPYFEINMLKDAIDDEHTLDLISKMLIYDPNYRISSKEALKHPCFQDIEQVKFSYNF
Chain of Calcium-dependent protein kinase 1 (Plasmodium falciparum (isolate 3D7)) (P62344 whole entry, looked up): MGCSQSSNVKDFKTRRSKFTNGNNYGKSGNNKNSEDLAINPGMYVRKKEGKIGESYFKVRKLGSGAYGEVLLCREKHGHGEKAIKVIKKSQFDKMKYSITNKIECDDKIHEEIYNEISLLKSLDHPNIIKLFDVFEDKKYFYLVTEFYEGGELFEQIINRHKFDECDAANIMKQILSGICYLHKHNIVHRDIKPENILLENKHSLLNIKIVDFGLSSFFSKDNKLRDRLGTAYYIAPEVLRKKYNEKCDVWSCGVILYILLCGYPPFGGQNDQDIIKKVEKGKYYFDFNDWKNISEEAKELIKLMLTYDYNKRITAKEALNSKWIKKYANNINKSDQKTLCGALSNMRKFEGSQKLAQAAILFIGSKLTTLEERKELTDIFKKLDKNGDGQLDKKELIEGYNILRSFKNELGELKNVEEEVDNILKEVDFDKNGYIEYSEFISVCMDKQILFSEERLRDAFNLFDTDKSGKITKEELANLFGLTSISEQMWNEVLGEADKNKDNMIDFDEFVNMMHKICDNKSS

As for `CC1(C)N=C(N)N=C(N)N1c1cc(Cl)c(Cl)c(Cl)c1`, the growth inhibition is 31% in test [1] and 93% (active) in test [4]. In addition, the values for the inhibition in test [2] and in test [3] were 68% (active) and -7%, respectively. Moreover, the result in test [5], in test [6], in test [7] and in test [8] was inactive.

With `O=C(C=Cc1ccc(Cl)c(Cl)c1)NCCCCCN1CCC(CCCNC(=O)/C=C/c2ccccc2)CC1`, the figures for the growth inhibition in test [1] and in test [4] were 33% and 96% (active), respectively. The inhibition is 50% (active) in test [2] and -9% in test [3]. In addition, the outcome in test [5], in test [6], in test [7] and in test [8] was inactive.

For the molecule `COC(=O)C(c1ccc(NC(=O)[C@H](CC(C)C)NC(=O)OC(C)(C)C)cc1)c1ccc(NC(=O)[C@H](CC(C)C)NC(=O)OC(C)(C)C)cc1`, the figures for the growth inhibition in test [1] and in test [4] were 42% and 94% (active), respectively. Besides, the values for the inhibition in test [2] and in test [3] were 0% and 2%, respectively. The result in test [5], in test [6], in test [7] and in test [8] was inactive.

Regarding `Cc1cccc(C)c1OC(=O)CSc1nnc(-c2ccccc2O)o1`, the results for the growth inhibition in test [1] and in test [4] were -2% and 97% (active), respectively. For the same molecule, the inhibition was 11% in test [2] and 0% in test [3]. Further, the result in test [5], in test [6], in test [7] and in test [8] was inactive.

As for `FC(F)(F)c1ccc2nccc(NN=Cc3ccccc3)c2c1`, the growth inhibition in test [1] is 2%; in test [4], 92% (active). Besides, the inhibition in test [2] was 7%; in test [3], -1%. Also, the outcome in test [5], in test [6], in test [7] and in test [8] was inactive.

In the case of `N#Cc1cccc(CNC(=O)c2cccc(Nc3ccnc4ccc(F)cc34)c2)c1`, the growth inhibition in test [1] was 26%; in test [4], 87% (active). The inhibition in test [2] was -1%; in test [3], 0%. Also, the outcome in test [5], in test [6], in test [7] and in test [8] was inactive.

Take `CCCCOC(=O)c1ccc(NC(=O)Nc2ccc(Cn3ncc(N4CCCNCC4)c(Cl)c3=O)cc2)cc1`: the growth inhibition in test [1] was 74% (active); in test [4], 92% (active). In addition, the inhibition in test [2] and in test [3] was 2% each time. Besides, the result in test [5], in test [6], in test [7] and in test [8] was inactive.

For the molecule `COc1ccc(-c2ccc(NC(=O)c3ccc(Cl)cc3)cc2)cc1CN(C)CCO`, the growth inhibition was 43% in test [1] and 92% (active) in test [4]. In addition, the figures for the inhibition in test [2] and in test [3] were 43% and 0%, respectively. Moreover, the outcome in test [5], in test [6], in test [7] and in test [8] was inactive.

As to `O=C(c1ccc(O)c(-c2cc(Cl)cc(Cl)c2)c1)N(CCO)CCO`, the growth inhibition was 62% (active) in test [1] and 94% (active) in test [4]. Besides, the inhibition was 1% in test [2] and -9% in test [3]. For the same molecule, the result in test [5], in test [6], in test [7] and in test [8] was inactive.

Take `CC(C)(C)C(=O)Nc1ccc(C(=O)Nc2cccc(-c3nc4ccccc4[nH]3)c2)cc1`: the growth inhibition was 62% (active) in test [1] and 96% (active) in test [4]. The inhibition in test [2] was 56% (active); in test [3], 1%. Further, the outcome in test [5], in test [6], in test [7] and in test [8] was inactive.

Take `COCCOc1ccc(Nc2nccc(-c3c(-c4cccc(NC(=O)c5c(F)cccc5F)c4)nn4ccccc34)n2)cc1F`: the values for the growth inhibition in test [1] and in test [4] were 60% (active) and 90% (active), respectively. For the same molecule, the inhibition in test [2] was 62% (active); in test [3], 1%. Also, the result in test [5], in test [6], in test [7] and in test [8] was inactive.

Consider `CCc1cn(CCS(C)(=O)=O)c2ccc(C(=O)N[C@@H](Cc3ccccc3)[C@H](O)CNC(C)(C)CCCC(C)C)cc12`, for which the growth inhibition in test [1] was 96% (active); in test [4], 87% (active). Further, the inhibition in test [2] is 16%; in test [3], -7%. The outcome in test [5], in test [6], in test [7] and in test [8] was inactive.

Consider `CC(C)c1sc(N2CCN(C)CC2)nc1C(=O)Nc1ccc(F)cc1C(F)(F)F`, for which the growth inhibition in test [1] is 99% (active); in test [4] it was 101% (active). Moreover, the inhibition in test [2] was 3%; in test [3], 4%. Further, the result in test [5], in test [6], in test [7] and in test [8] was inactive.

Take `COc1cccc(NC(=O)COc2ccc(C(=O)Nc3nc4ccccc4[nH]3)cc2)c1`: the growth inhibition was 29% in test [1] and 99% (active) in test [4]. Also, the values for the inhibition in test [2] and in test [3] were 19% and 0%, respectively. Besides, the outcome in test [5], in test [6], in test [7] and in test [8] was inactive.

For the molecule `COc1ccc2sc(CNCCCNc3cc(=O)c4ccccc4[nH]3)c(Cl)c2c1`, the growth inhibition in test [1] is 42%; in test [4] it was 85% (active). Moreover, the values for the inhibition in test [2] and in test [3] were 1% and -4%, respectively. Also, the result in test [5], in test [6], in test [7] and in test [8] was inactive.

Regarding `FC(F)(F)COc1ccc(CNCCCCCCNCc2ccc(OCC(F)(F)F)c3ccccc23)c2ccccc12`, the growth inhibition was 93% (active) in test [1] and 102% (active) in test [4]. Further, the inhibition was 99% (active) in test [2] and 3% in test [3]. Besides, the outcome in test [5], in test [6], in test [7] and in test [8] was inactive.

Regarding `CC(C)c1cc2c(ccc3nc(N)nc(N)c32)[nH]1`, the growth inhibition is 4% in test [1] and 93% (active) in test [4]. For the same molecule, the inhibition in test [2] was 49%; in test [3] it was 2%. In addition, the result in test [5], in test [6], in test [7] and in test [8] was inactive.

As to `CCN(CCCN1CCCCC1)c1cc(C)nc(Nc2ccc(Oc3ccccc3)cc2)n1`, the growth inhibition in test [1] is 99% (active); in test [4] it was 101% (active). The figures for the inhibition in test [2] and in test [3] were 50% (active) and -3%, respectively. The result in test [5], in test [6], in test [7] and in test [8] was inactive.

`Cc1cc(N2CCCCC2)nc2ccc(NC(=O)c3cc(=O)c4ccccc4o3)cc12`: the figures for the growth inhibition in test [1] and in test [4] were 19% and 98% (active), respectively. Besides, the results for the inhibition in test [2] and in test [3] were 15% and -7%, respectively. Moreover, the outcome in test [5], in test [6], in test [7] and in test [8] was inactive.

`Cn1c(NC(=O)CCCCCNC(=O)c2ccc(O)c(-c3ccc(Cl)c(Cl)c3)c2)nc2ccccc21`: the growth inhibition in test [1] is 55% (active); in test [4] it was 100% (active). In addition, the inhibition in test [2] was -6%; in test [3], 7%. Also, the outcome in test [5], in test [6], in test [7] and in test [8] was inactive.
